# Values joined by “and” are separate entries in the source; they are usually repeats but may differ in a detail not shown here. Equal entries are not always repeated. The campaign covered roughly 5,500 compounds. About 2,000 (36%) were called active. Inconclusive results (about 18%) are left out. This is one part of the list. A number with no mark means an inactive call. No stated cut-off is given here; in the data, active means normalized growth mostly below about 0.91 (no sharp cut-off); inconclusive means no clear call, values can overlap the other calls; inactive means mostly above about 0.92.
# Assay: chemical genetic growth profiling, strain panel (AID 1159580);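 further: tested at 20 µM; growth read once vehicle control cultures reached saturation at 30 °C; 1 = growth at the plate median or of vehicle wells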
# Conditions: S. cerevisiae deletion strains, growth OD
structure (smiles),measurement,setting,value
COc1cc2ccc(=O)oc2c2ccoc12,normalized growth,"locus YAL021C, strain ccr4, stronger effect = lower value",0.941
same,normalized growth,"locus YAL026C, strain drs2, stronger effect = lower value",0.859 (active)
same,normalized growth,"locus YAL030W, strain snc1, stronger effect = lower value",0.982
same,normalized growth,"locus YBL061C, strain skt5, stronger effect = lower value",0.999
same,normalized growth,"locus YBR009C, strain hhf1, stronger effect = lower value",0.777 (active)
same,normalized growth,"locus YBR021W, strain FUR4, stronger effect = lower value",1.04
same,normalized growth,"locus YBR023C, strain chs3, stronger effect = lower value",0.932
same,normalized growth,"locus YBR171W, strain sec66, stronger effect = lower value",0.984
same,normalized growth,"locus YBR229C, strain ROT2, stronger effect = lower value",0.998
same,normalized growth,"locus YBR231C, strain swc5, stronger effect = lower value",0.733 (active)
same,normalized growth,"locus YBR279W, strain paf1, stronger effect = lower value",0.99
same,normalized growth,"locus YCL011C, strain gbp2, stronger effect = lower value",0.823 (active)
same,normalized growth,"locus YCL016C, strain dcc1, stronger effect = lower value",0.828 (active)
same,normalized growth,"locus YCL029C, strain bik1, stronger effect = lower value",0.982
same,normalized growth,"locus YCL069W, strain vba3, stronger effect = lower value",0.915 (active)
same,normalized growth,"locus YCR088W, strain abp1, stronger effect = lower value",1.01
same,normalized growth,"locus YDL005C, strain med2, stronger effect = lower value",0.994
same,normalized growth,"locus YDL035C, strain GPR1, stronger effect = lower value",0.971
same,normalized growth,"locus YDL040C, strain nat1, stronger effect = lower value",1
same,normalized growth,"locus YDL074C, strain BRE1, stronger effect = lower value",0.85
same,normalized growth,"locus YDL101C, strain DUN1, stronger effect = lower value",0.94
same,normalized growth,"locus YDL134C, strain PPH21, stronger effect = lower value",0.964
same,normalized growth,"locus YDL185W, strain tfp1, stronger effect = lower value",0.937
same,normalized growth,"locus YDL192W, strain arf1, stronger effect = lower value",0.955
same,normalized growth,"locus YDR001C, strain nth1, stronger effect = lower value",0.994
same,normalized growth,"locus YDR069C, strain doa4, stronger effect = lower value",0.905
same,normalized growth,"locus YDR101C, strain arx1, stronger effect = lower value",0.985
same,normalized growth,"locus YDR137W, strain rgp1, stronger effect = lower value",1.03
same,normalized growth,"locus YDR159W, strain sac3, stronger effect = lower value",0.829 (active)
same,normalized growth,"locus YDR162C, strain NBP2, stronger effect = lower value",0.974
same,normalized growth,"locus YDR195W, strain ref2",1.3 [resistant] (active)
same,normalized growth,"locus YDR297W, strain sur2, stronger effect = lower value",0.903 (active)
same,normalized growth,"locus YDR318W, strain mcm21, stronger effect = lower value",0.965
same,normalized growth,"locus YDR334W, strain swr1, stronger effect = lower value",0.772 (active)
same,normalized growth,"locus YDR335W, strain msn5, stronger effect = lower value",0.896 (active)
same,normalized growth,"locus YDR388W, stronger effect = lower value",1
same,normalized growth,"locus YDR392W, strain spt3, stronger effect = lower value",0.665 (active)
same,normalized growth,"locus YDR502C, strain sam2, stronger effect = lower value",0.958
same,normalized growth,"locus YEL003W, strain gim4, stronger effect = lower value",0.818 (active)
same,normalized growth,"locus YEL037C, strain rad23, stronger effect = lower value",0.957
same,normalized growth,"locus YEL061C, strain CIN8 (second series), stronger effect = lower value",0.99
same,normalized growth,"locus YER015W, strain faa2, stronger effect = lower value",0.92 (active)
same,normalized growth,"locus YER016W, strain bim1, stronger effect = lower value",1
same,normalized growth,"locus YER110C, stronger effect = lower value",0.975
same,normalized growth,"locus YER111C, strain swi4, stronger effect = lower value",1
same,normalized growth,"locus YER155C, strain BEM2 (second series), stronger effect = lower value",0.731 (active)
same,normalized growth,"locus YER155C, strain BEM2, stronger effect = lower value",1.02
same,normalized growth,"locus YER167W, strain BCK2, stronger effect = lower value",1.01
same,normalized growth,"locus YFR010W, strain ubp6, stronger effect = lower value",0.915
same,normalized growth,"locus YGL078C, strain dbp3, stronger effect = lower value",0.967
same,normalized growth,"locus YGL086W, strain mad1, stronger effect = lower value",0.969
same,normalized growth,"locus YGL167C, strain pmr1, stronger effect = lower value",0.998
same,normalized growth,"locus YGL173C, strain kem1, stronger effect = lower value",0.862 (active)
same,normalized growth,"locus YGL227W, strain vid30, stronger effect = lower value",0.999
same,normalized growth,"locus YGL240W, strain doc1, stronger effect = lower value",0.692 (active)
same,normalized growth,"locus YGL248W, strain PDE1, stronger effect = lower value",0.952
same,normalized growth,"locus YGL253W, strain hxk2, stronger effect = lower value",0.892 (active)
same,normalized growth,"locus YGR078C, strain PAC10, stronger effect = lower value",0.977
same,normalized growth,"locus YGR135W, strain pre9, stronger effect = lower value",0.893 (active)
same,normalized growth,"locus YGR252W, strain gcn5, stronger effect = lower value",0.76 (active)
same,normalized growth,"locus YHR013C, strain ard1, stronger effect = lower value",0.953
same,normalized growth,"locus YHR027C, strain rpn1, stronger effect = lower value",0.881 (active)
same,normalized growth,"locus YHR030C, strain SLT2, stronger effect = lower value",1 and 0.986
same,normalized growth,"locus YHR079C, strain IRE1 (second series), stronger effect = lower value",0.961
same,normalized growth,"locus YHR079C, strain IRE1, stronger effect = lower value",1.02
same,normalized growth,"locus YHR094C, strain hxt1, stronger effect = lower value",0.996
same,normalized growth,"locus YHR129C, strain ARP1, stronger effect = lower value",1
same,normalized growth,"locus YHR142W, strain chs7, stronger effect = lower value",0.838 (active)
same,normalized growth,"locus YHR200W, strain rpn10, stronger effect = lower value",0.899 (active)
same,normalized growth,"locus YIL066C, strain RNR3, stronger effect = lower value",1
same,normalized growth,"locus YIL073C, strain SPO22, stronger effect = lower value",0.957
same,normalized growth,"locus YIL125W, strain kgd1, stronger effect = lower value",1.01
same,normalized growth,"locus YIR030C, strain dcg1, stronger effect = lower value",0.993
same,normalized growth,"locus YJL092W, strain hpr5, stronger effect = lower value",0.973
same,normalized growth,"locus YJL095W, strain BCK1 (second series), stronger effect = lower value",0.937
same,normalized growth,"locus YJL095W, strain BCK1, stronger effect = lower value",0.906 and 0.992
same,normalized growth,"locus YJL115W, strain asf1, stronger effect = lower value",0.883 (active)
same,normalized growth,"locus YJL129C, strain trk1, stronger effect = lower value",1.14 [resistant] (active)
same,normalized growth,"locus YJL134W, strain LCB3, stronger effect = lower value",1
same,normalized growth,"locus YJL154C, strain vps35, stronger effect = lower value",0.996
same,normalized growth,"locus YJL164C, strain tpk1, stronger effect = lower value",0.902 (active)
same,normalized growth,"locus YJL166W, strain qcr8, stronger effect = lower value",0.826 (active)
same,normalized growth,"locus YJL168C, strain set2, stronger effect = lower value",0.983
same,normalized growth,"locus YJL187C, strain SWE1 (second series), stronger effect = lower value",0.98
same,normalized growth,"locus YJR043C, strain POL32, stronger effect = lower value",0.921

# Reference: PubChem BioAssay AID1159580 (chemical genetic matrix, 2015)
